Reference: PubChem BioAssay (Tox21)
Values joined by “and” are separate entries in the source; they are usually repeats but may differ in a detail not shown here. Identical values can stand only once. Results filed as inconclusive are left out. A call without a number means that no potency is given here. More than one record can exist for a structure, and the calls need not agree. Active and inactive are the calls of the source. Unless noted, calls come from the whole dose curve; as a rule, active = well fitted curve in the direction sought with a large enough effect in the repeat runs; inconclusive = weak or mixed curves; inactive = no such curve, though single readings can be large; an effect the other way counts as inactive or inconclusive.

Tests used:
[1] = qHTS assay to identify small molecule antagonists of the glucocorticoid receptor (GR) signaling pathway - cell viability counter screen (AID 720693); note: nearly all actives have a fitted effect of over 55% in size; note: potency is the fitted concentration of half-maximal effect
[2] = qHTS assay for identifying genotoxic compounds that show differential cytotoxicity against isogenic chicken DT40 cell lines with known DNA damage response pathways - wild type cell line (AID 743012); note: nearly all actives have a fitted effect of over 60% in size; note: potency is the fitted concentration of half-maximal effect
How it was run: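 Quantitative HTS on parental DT40 cells: 40 h compound treatment at 37 C/5% CO2, with viability then determined by CellTiter-Glo luminescence. Values serve as the DNA repair-proficient reference for differential cytotoxicity.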

[3] = qHTS assay for identifying genotoxic compounds that show differential cytotoxicity against isogenic chicken DT40 cell lines with known DNA damage response pathways - Rev3 mutant cell line (AID 743014); note: nearly all actives have a fitted effect of over 55% in size; note: potency is the fitted concentration of half-maximal effect
[4] = qHTS assay for identifying genotoxic compounds that show differential cytotoxicity against isogenic chicken DT40 cell lines with known DNA damage response pathways - Rad54/Ku70 mutant cell line (AID 743015); note: nearly all actives have a fitted effect of over 60% in size; note: potency is the fitted concentration of half-maximal effect
[5] = qHTS assay to identify small molecule antagonists of the androgen receptor (AR) signaling pathway - cell viability counter screen (AID 743033; note: nearly all actives have a fitted effect of over 45% in size; note: potency is the fitted concentration of half-maximal effect)
[6] = qHTS assay to identify small molecule antagonists of the androgen receptor (AR) signaling pathway using the MDA cell line - cell viability counter screen (AID 743041; note: nearly all actives have a fitted effect of over 45% in size)
How it was run: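 Cells were plated at 3,000 per well and left 5 h. Compounds in DMSO were then pinned in, followed by R1881. After 16 h at 37C, CellTiter-Fluor fluorescence gave viability.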

[7] = target: Androgen receptor (Homo sapiens) (UniProt P10275); experiment: qHTS assay to identify small molecule agonists of the androgen receptor (AR) signaling pathway using the MDA cell line (AID 743040; note: nearly all actives have a fitted effect of over 20% in size); conditions: MDA-kb2 AR-luc cells, MMTV luciferase, 16 h; activity change: at 70.3 µM (top of the series), stronger effect = higher value
How it was run: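 Cells plated, 5 h at 37C/0% CO2; compound or DMSO pinned; 16 h at 37C; ONE-Glo added; luminescence measured after 30 min at room temperature. Reporter line: MDA-kb2 with MMTV-luciferase responsive to AR and GR.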

[8] = target: Androgen receptor (Homo sapiens) (UniProt P10275); experiment: qHTS assay to identify small molecule antagonists of the androgen receptor (AR) signaling pathway using the MDA cell line (AID 743042; note: nearly all actives have a fitted effect of over 55% in size; note: potency is the fitted concentration of half-maximal effect)
How it was run: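 Antagonist mode: compounds plus R1881 agonist added to MDA-kb2 AR-luc cells, incubated 16 h at 37C. Luciferase reporter luminescence quantified, with multiplexed CellTiter-Fluor readout for cell viability.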

[9] = target: Androgen receptor (Homo sapiens) (UniProt P10275); experiment: qHTS assay to identify small molecule antagonists of the androgen receptor (AR) signaling pathway (AID 743035; active = well fitted inhibition curve with a large enough effect in the signal ratio in the repeat runs, not every such curve was filed as active; the % refers to the signal ratio)
How it was run: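 Cell line: GeneBLAzer AR-UAS-bla GripTite (HEK293). Stimulus: R1881 added after compound. Exposure: 16 h, 37C, 5% CO2. Readout: LiveBLAzer B/G FRET fluorescence after 2 h at room temperature.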

[10] = target: Androgen receptor (Homo sapiens) (UniProt P10275); experiment: qHTS assay to identify small molecule agonists of the androgen receptor (AR) signaling pathway (AID 743036; active = well fitted activation curve with a large enough effect in the signal ratio in the repeat runs, with a control signal flat, not every such curve was filed as active; the % refers to the signal ratio)
How it was run: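 Activation was read as beta-lactamase FRET signal from LiveBLAzer B/G substrate, added for 2 h at room temperature. Before that, GeneBLAzer AR-UAS-bla GripTite (HEK293) cells had 16 h compound exposure at 37C.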

Chain of Androgen receptor (Homo sapiens) (P10275 whole entry, looked up): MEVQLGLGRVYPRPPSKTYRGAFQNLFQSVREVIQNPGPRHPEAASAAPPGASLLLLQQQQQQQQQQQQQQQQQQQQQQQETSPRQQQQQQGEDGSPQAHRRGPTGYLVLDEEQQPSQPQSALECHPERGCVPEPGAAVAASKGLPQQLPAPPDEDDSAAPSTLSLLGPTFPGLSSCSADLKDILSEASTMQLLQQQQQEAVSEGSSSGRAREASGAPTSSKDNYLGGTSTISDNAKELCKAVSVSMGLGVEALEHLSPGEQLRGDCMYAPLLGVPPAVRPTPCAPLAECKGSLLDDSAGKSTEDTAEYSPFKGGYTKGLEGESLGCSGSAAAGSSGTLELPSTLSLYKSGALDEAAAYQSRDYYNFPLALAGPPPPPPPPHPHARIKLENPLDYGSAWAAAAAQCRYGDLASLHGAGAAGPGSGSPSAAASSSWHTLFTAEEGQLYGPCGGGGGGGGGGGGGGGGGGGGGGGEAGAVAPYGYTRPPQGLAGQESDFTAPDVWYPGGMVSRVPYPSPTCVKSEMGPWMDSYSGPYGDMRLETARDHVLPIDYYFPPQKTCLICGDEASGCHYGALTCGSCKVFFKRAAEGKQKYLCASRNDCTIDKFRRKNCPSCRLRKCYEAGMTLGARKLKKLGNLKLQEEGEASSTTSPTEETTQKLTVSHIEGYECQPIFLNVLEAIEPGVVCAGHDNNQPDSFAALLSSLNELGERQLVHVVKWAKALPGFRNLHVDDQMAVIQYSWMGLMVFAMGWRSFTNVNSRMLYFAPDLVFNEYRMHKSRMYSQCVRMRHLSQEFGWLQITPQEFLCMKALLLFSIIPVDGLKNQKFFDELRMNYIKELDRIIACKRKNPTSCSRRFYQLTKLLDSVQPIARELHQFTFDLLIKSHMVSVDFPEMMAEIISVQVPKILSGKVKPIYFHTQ

SMILES	Potency [1]	Potency [2]	Potency [3]	Potency [4]	Potency [5]	Potency [6]	Potency [7]	Potency [8]	Potency [9]	Potency [10]
CN(C)c1ccc(N=O)cc1	39 µM (active) and 43.6 µM (active)	1.73 µM (active) and 1.93 µM (active)	546 nM (active) and 1.93 µM (active)	1.37 µM (active) and 1.72 µM (active)	12.3 µM (active) and 43.6 µM (active)	–	–	–	–	–
O=S(=O)(Cl)Cl	inactive	inactive	inactive	inactive	inactive	–	–	–	–	–
Clc1ccc(Cl)c(Cl)c1	inactive	inactive	inactive	inactive	inactive	inactive	–	–	–	–
O=C1NC(=O)C(=O)C(=O)N1	inactive	inactive	inactive	inactive	inactive	–	–	–	–	–
N#CC(C#N)=Cc1ccc(O)c(O)c1	inactive	13.3 µM (active)	26.6 µM (active)	26.6 µM (active)	inactive	–	inactive	inactive	–	–
CC(C)(C)CC(C)(C)c1ccc(O)cc1	24.5 µM (active)	23.7 µM (active) and 12.2 µM (active)	11.9 µM (active) and 19.3 µM (active)	27.3 µM (active)	inactive	–	inactive	inactive	–	–
c1ccc2sc(SNC3CCCCC3)nc2c1	inactive	inactive and 61.1 µM (active)	inactive and 61.1 µM (active)	inactive and 54.5 µM (active)	inactive	–	–	–	–	–
O=C([O-])c1ccccn1.O=C([O-])c1ccccn1.O=C([O-])c1ccccn1.[Cr+3]	inactive	inactive	inactive	inactive	inactive	–	–	–	–	–
Cc1ccc2c(C)cccc2c1	inactive	inactive	inactive	inactive	inactive	–	–	–	–	–
Nc1cc(Cl)cc(C(=O)O)c1Cl	inactive	inactive	inactive	inactive	inactive	–	–	–	–	–
CCCCOC(=O)CCC(=O)OCCCC	inactive	inactive	inactive	inactive	inactive	inactive	–	–	–	–
O=C(N[C@H]1CN2CCC1CC2)c1ccc2c(c1)OCCO2	inactive	inactive	inactive	inactive	inactive	–	inactive	inactive	inactive	inactive
COC(=O)Cc1ccccc1	inactive	inactive	inactive	inactive	inactive	–	–	–	–	–
CC(Cl)C(=O)O (centres undefined)	inactive	inactive	inactive	inactive	inactive	inactive	inactive	inactive	inactive	inactive
ClCc1ccccc1Cl	inactive	inactive	inactive	inactive	inactive	inactive	inactive	inactive	inactive	–
CC(C)OC(=O)Cc1ccccc1	inactive	inactive	inactive	inactive	inactive	inactive	–	–	–	–
O=CC=O	inactive	inactive	inactive and 49.9 µM (active)	inactive	inactive	inactive	inactive	inactive	inactive	inactive
CCC(C)(C)c1ccc(O)c(C(C)(C)CC)c1	19.3 µM (active) and 19.5 µM (active)	24.3 µM (active)	27.3 µM (active)	53.9 µM (active) and 24.3 µM (active)	54.4 µM (active)	–	–	–	–	–
Clc1ccccc1	inactive	inactive	inactive	inactive	inactive	inactive	–	–	–	–

SMILES	Potency [1]	Potency [2]	Potency [3]	Potency [4]	Potency [5]	Potency [6]	Potency [7]	Potency [8]	Potency [9]	Potency [10]
O=C(O)c1cc(Cl)ccc1Cl	inactive	inactive	inactive	inactive	inactive	inactive	–	–	–	–
NP(N)(=O)NC(=O)c1ccc(F)cc1	inactive	inactive	inactive	inactive	inactive	inactive	inactive	inactive	–	inactive
CCCC(C)(COC(N)=O)COC(=O)NC(C)C (centres undefined)	inactive	inactive	inactive	inactive	inactive	–	–	–	–	–
FC(Cl)(Cl)C(F)(Cl)Cl	inactive	inactive	inactive	inactive	inactive	–	–	–	–	–
CC(C)CCON=O	inactive	inactive	inactive	inactive	inactive	–	–	–	–	–
C[C@H]1O[C@H](OC2[C@@H](O)[C@@H](O)C(O)[C@H](O)[C@H]2O)[C@@H](N)C[C@@H]1N=C(N)C(=O)O (some centres undefined)	inactive	inactive	inactive	inactive	inactive	–	–	–	–	–
CC1(C)[C@H](C(=O)O[C@H](C#N)c2cccc(Oc3ccccc3)c2)[C@@H]1C=C(Br)Br	inactive	inactive	inactive and 48.6 µM (active)	inactive and 43.3 µM (active)	inactive	inactive	inactive	inactive	inactive	inactive
COc1cc(CC(C)N)c(OC)cc1Br (centres undefined)	inactive	11.2 µM (active) and 29.8 µM (active)	15.9 µM (active)	15.9 µM (active)	inactive	–	–	–	–	–
CCCN(CCOc1c(Cl)cc(Cl)cc1Cl)C(=O)n1ccnc1	inactive	27.3 µM (active)	31.3 µM (active) and 30.6 µM (active)	49.6 µM (active) and 27.3 µM (active)	25.1 µM (active)	–	–	–	–	–
COCc1cnc(C2=NC(C)(C(C)C)C(=O)N2)c(C(=O)O)c1 (centres undefined)	inactive	inactive	inactive	inactive	inactive	inactive	inactive	inactive	inactive	inactive
C=CCSSCC=C	inactive	inactive	inactive	inactive	inactive	–	–	–	–	–
C[N+]1(CCF)[C@@H]2CC[C@H]1CC(OC(=O)C(O)(c1ccccc1)c1ccccc1)C2 (some centres undefined)	inactive	inactive	inactive	inactive	inactive	inactive	–	–	–	–
CCCCCCCCCCCCCCCl	inactive	inactive	inactive	inactive	inactive	inactive	–	–	–	–
CCCCCl	inactive	inactive	inactive	inactive	inactive	–	–	–	–	–
C=CC(=O)OCC	inactive	inactive	inactive	inactive	inactive	–	–	–	–	–
NNCCO	inactive	inactive	inactive	inactive	inactive	–	–	–	–	–
C[N+]1(CCC(C(N)=O)(c2ccccc2)c2ccccc2)CCCCC1	inactive	inactive	inactive	inactive	inactive	–	–	–	–	–
SCc1ccccc1	inactive	inactive	inactive	inactive	inactive	–	–	–	–	–
COP(=O)(OC)OC(Br)C(Cl)(Cl)Br (centres undefined)	inactive	30.7 µM (active) and 13.7 µM (active)	13.7 µM (active)	38.6 µM (active) and 21.7 µM (active)	–	inactive	inactive	68.7 µM (active) and 61.1 µM (active)	–	–

SMILES	Potency [1]	Potency [2]	Potency [3]	Potency [4]	Potency [5]	Potency [6]	Potency [7]	Potency [8]	Potency [9]	Potency [10]
CCOP(=O)(O)C(N)=O	inactive	inactive	inactive	inactive	inactive	inactive	–	–	–	–
COc1ccc(C(O)(c2cncnc2)C2CC2)cc1 (centres undefined)	inactive	inactive	inactive	inactive	inactive	inactive	–	–	–	–
CCC(C)(C)O	inactive	inactive	inactive	inactive	inactive	inactive	–	–	–	–
CCC(C)Cl (centres undefined)	inactive	inactive	inactive	inactive	inactive	inactive	–	–	–	–
Cc1nc(N(C)C)nc(OC(=O)N(C)C)c1C	inactive	inactive	inactive	inactive	inactive	inactive	–	–	–	–
CCC1(CC)C(=O)NC(=O)NC1=O	inactive	inactive	inactive	inactive	inactive	inactive	–	–	–	–
O=[N+]([O-])c1cc(Cl)c(Cl)cc1Cl	inactive	inactive	inactive	inactive	inactive	inactive	–	–	–	–
CC(C)(C)NCC(O)c1ccccc1Cl (centres undefined)	inactive	inactive	inactive	inactive	inactive	inactive	–	–	–	–
CC(C)(c1ccccc1)c1cc(-n2nc3ccccc3n2)c(O)c(C(C)(C)c2ccccc2)c1	inactive	inactive	inactive	inactive	inactive	inactive	–	–	–	–
CCCBr	inactive	inactive	inactive	inactive	inactive	inactive	–	–	–	–
O=C(CCl)CCl	inactive	0.864 µM (active)	0.273 µM (active)	inactive and 686 nM (active)	inactive	inactive	–	–	–	–
CCCCC#N	inactive	inactive	inactive	inactive	inactive	inactive	–	–	–	–
CCNC(=O)NC(=O)/C(C#N)=N/OC	inactive	inactive	inactive	inactive	inactive	inactive	–	–	–	–
Cc1ccc(N)c(C)c1	inactive	inactive	inactive	inactive	inactive	inactive	–	–	–	–
CCN(C(C)=O)c1cccc(-c2ccnc3c(C#N)cnn23)c1	inactive	inactive	inactive	inactive	inactive	inactive	–	–	–	–
CCc1cnc(C2=NC(C)(C(C)C)C(=O)N2)c(C(=O)O)c1 (centres undefined)	inactive	inactive	inactive	inactive	inactive	inactive	–	–	–	–
CC[N+]1(C)CCCC(OC(=O)C(O)(c2ccccc2)c2ccccc2)C1 (centres undefined)	inactive	inactive	inactive	inactive	inactive	inactive	–	–	–	–
CCCCCCCCP(=O)(O)O	inactive	inactive	inactive	inactive	inactive	inactive	–	–	–	–
C[Si](Cn1cncn1)(c1ccc(F)cc1)c1ccc(F)cc1	inactive	12.6 µM (active) and 10.9 µM (active)	3.98 µM (active) and 4.86 µM (active)	8.92 µM (active) and 9.69 µM (active)	14.3 µM (active)	inactive	–	–	–	–
